Bioassay records from PubChem.
DAX1 inh-1: DAX1 (NR0B1) inhibition, primary screen; HEK293T StAR-luciferase reporter, SF-1/DAX-1 repression relief; inhibition, % at 6.8 µM; 370,000 compounds, 1.1% hits; AID 652010;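 active means inhibition above the mean over all tested compounds plus 3 SD, cut at about 3.6% in these data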;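 further: 0% = DAX-1 cells with DMSO and 100% = cells lacking DAX-1 with DMSO; higher inhibition means more luminescence from relief of DAX-1 repression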
DAX1 inh-2: inhibits human nuclear receptor DAX1 | 340,000 compounds, 0.99% hits | HEK293 Gal4-DAX1 luciferase reporter, luminescence | inhibition, % at 6.75 µM;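 active means inhibition above the mean over all tested compounds plus 3 SD, cut at about 4.2% in these data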;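 further: 0% = DAX1-transfected cells with DMSO and 100% = empty-vector control cells with DMSO; inhibition shows as a rise in luminescence from relieved DAX1 repression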
Target sequence (P51843 207-470 limits assumed): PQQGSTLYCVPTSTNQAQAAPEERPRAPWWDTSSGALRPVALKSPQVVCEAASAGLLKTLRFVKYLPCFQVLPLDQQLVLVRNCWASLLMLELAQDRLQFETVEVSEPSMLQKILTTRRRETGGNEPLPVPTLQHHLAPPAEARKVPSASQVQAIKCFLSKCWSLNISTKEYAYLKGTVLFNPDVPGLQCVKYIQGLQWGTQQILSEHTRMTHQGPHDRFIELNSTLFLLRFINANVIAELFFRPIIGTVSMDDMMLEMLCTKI
hcDAF12 agonist: H. contortus DAF-12 activation, primary screen; HEK293 hcDAF-12 lit1-tk-luc reporter, luminescence; 0% DMSO, 100% Δ7-dafachronic acid; activation, % at 6.8 µM; 370,000 compounds, 1.4% hits; AID 652067;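 active means activation above the mean of all tested compounds plus 3 SD, cut at about 5.5% in these data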;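 further: 100% = response to 3 µM Δ7-dafachronic acid high control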
hgDAF12 agonist: hgDAF-12 agonism, primary luciferase screen. HEK293 GAL4-hgDAF12 UAS-luciferase reporter, agonist luminescence; normalized to butyrate control. activation, % at 6.8 µM. 370,000 compounds, 1.8% hits. AID 687014;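 active means activation above a cutoff set at the mean of all screened compounds plus 3 SD, cut at about 10% in these data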;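 further: 0% = DMSO wells and 100% = sodium butyrate wells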
SMARCA2 act: activators of SMARCA2 function; 370,000 compounds, 1% hits; AID 652017; activation, % at 9.1 µM; MG213 cells, MMTV-luciferase reporter, dexamethasone, overnight; in the data active means activation above about 7.8%;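 further: 0% = vehicle wells and 100% = reference activator wells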
ssDAF-12 act: S. stercoralis DAF-12 activation, primary screen | AID 652126 | HEK293 ssDAF-12/GRIP1 lit1-tk-luc reporter, luminescence; % of 3 µM dafachronic acid response | activation, % at 6.8 µM | 370,000 compounds, 1% hits;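 active means activation above the mean over all tested compounds plus 3 SD, cut at about 0.9% in these data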;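 further: 0% = DMSO-only wells and 100% = 3 µM delta7-dafachronic acid wells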
DAX1 conf: NR0B1 (human) inhibition, confirmation | shares compounds with DAX1 inh-1 | HEK293T StAR-promoter luciferase reporter, SF-1/DAX-1 repression | inhibition, % at 6.8 µM | 2,400 compounds, 87% hits | AID 652134;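 active means inhibition above the average of every tested compound plus 3 SD, cut at about 3.8% in these data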;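 further: 0% = DAX-1 cells with DMSO and 100% = no DAX-1 control cells with DMSO; active compounds raise luminescence by relieving repression of the StAR reporter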
Target sequence (P51843 whole entry, looked up): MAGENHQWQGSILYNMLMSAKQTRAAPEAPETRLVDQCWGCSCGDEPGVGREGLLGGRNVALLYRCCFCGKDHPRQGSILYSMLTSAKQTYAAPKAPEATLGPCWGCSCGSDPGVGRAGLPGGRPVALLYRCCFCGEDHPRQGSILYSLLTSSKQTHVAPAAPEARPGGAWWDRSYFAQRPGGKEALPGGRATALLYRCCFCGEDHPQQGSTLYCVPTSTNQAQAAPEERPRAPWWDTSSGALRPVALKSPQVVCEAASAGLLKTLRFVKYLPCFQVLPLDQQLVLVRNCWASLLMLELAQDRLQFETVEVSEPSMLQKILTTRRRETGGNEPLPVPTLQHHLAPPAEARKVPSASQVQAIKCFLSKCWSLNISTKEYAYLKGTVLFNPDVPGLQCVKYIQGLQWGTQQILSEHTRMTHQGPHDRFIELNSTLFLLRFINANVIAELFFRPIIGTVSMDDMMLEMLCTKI
SF1 AF2mut Luc: counter-screen for DAX1 inhibitors: nonselective inhibitors with SF-1 AF2 mutant. shares compounds with DAX1 inh-1. HEK293 StAR-luciferase, luminescence. inhibition, % at 6.8 µM. 2,400 compounds, 78% hits. AID 652136;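 active means inhibition above the mean of all tested compounds plus 3 SD, cut at about 3% in these data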;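 further: 0% = DAX-1 transfected cells with DMSO and 100% = cells without DAX-1 with DMSO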
Numbers without * were called inactive. Most compounds without a hit are left out; they make up all but 4.8% or so of the library.

`CCOc1ncccc1C(=O)NCC(c1ccccc1)N(C)C` (stereo not drawn) gave DAX1 inh-1 5.1*, DAX1 inh-2 0.9, hcDAF12 agonist 3.9, hgDAF12 agonist -1.3, SMARCA2 act -0.5, ssDAF-12 act -0.5, DAX1 conf 8.1* and SF1 AF2mut Luc 4.0*.
c1ccc(CNc2ccc3ccccc3n2)nc1 was read as DAX1 inh-1 7.9*, DAX1 inh-2 0.4, hcDAF12 agonist 8.0*, hgDAF12 agonist 14.6*, SMARCA2 act 6.1, ssDAF-12 act 1.0*, DAX1 conf 12.3* and SF1 AF2mut Luc 8.2*.
For O=C(O)c1cccnc1Sc1ccccc1 the results were DAX1 inh-1 -0.2, DAX1 inh-2 1.1, hcDAF12 agonist -1.9, hgDAF12 agonist -1.4, SMARCA2 act -4.5 and ssDAF-12 act -0.7.
`Cc1cccc(C)c1Nc1nc2ccccc2o1` gave DAX1 inh-1 -0.5, DAX1 inh-2 -0.7, hcDAF12 agonist -1.1, hgDAF12 agonist -2.1, SMARCA2 act -0.9 and ssDAF-12 act -0.4.
CSC1=Nc2ccccc2N=C(N2CCCC2)C1 was read as DAX1 inh-1 1.0, hcDAF12 agonist -1.1, hgDAF12 agonist 1.1, SMARCA2 act -0.3 and ssDAF-12 act -1.1.
CCN(CC(=O)Nc1ccc2c(c1)OCCO2)C(=O)c1ccc(Cl)cc1Cl was read as DAX1 inh-1 6.0*, DAX1 inh-2 1.3, hcDAF12 agonist 3.0, hgDAF12 agonist 10.9*, SMARCA2 act 3.4, ssDAF-12 act 0.0, DAX1 conf 7.5* and SF1 AF2mut Luc 5.9*.
`COc1ccc(S[C@]2(C(=O)NCc3ccccc3)CC(=O)N[C@@H]2c2ccc(OC)cc2)cc1` gave DAX1 inh-1 0.0, hcDAF12 agonist 0.6, hgDAF12 agonist -2.7, SMARCA2 act -4.8 and ssDAF-12 act -1.1.
`O=C1CCn2nc(-c3ccc(Cl)cc3)cc2N1` gave DAX1 inh-1 5.3*, DAX1 inh-2 2.7, hcDAF12 agonist 4.5, hgDAF12 agonist 7.6, SMARCA2 act 0.8, ssDAF-12 act 1.0*, DAX1 conf 6.3* and SF1 AF2mut Luc 4.3*.
For CCCCN1CC(COCc2ccccc2)Oc2cccc(Oc3ccc(F)cc3OC)c2S1(=O)=O (stereo not drawn) the results were DAX1 inh-1 0.1, hcDAF12 agonist -1.9, hgDAF12 agonist 1.0, SMARCA2 act -3.5 and ssDAF-12 act -0.8.
For O=C(c1ccco1)N1CCN(c2ccc(N3CCCCC3)nn2)CC1 the results were DAX1 inh-1 7.8*, DAX1 inh-2 2.1, hcDAF12 agonist 3.9, hgDAF12 agonist 3.6, SMARCA2 act 3.8, ssDAF-12 act 0.5, DAX1 conf 7.3* and SF1 AF2mut Luc 6.4*.
Oc1ccc(C=NN=Cc2ccco2)c(O)c1 was read as DAX1 inh-1 4.6*, DAX1 inh-2 5.5*, hcDAF12 agonist 1.3, hgDAF12 agonist 9.4, SMARCA2 act 1.4, ssDAF-12 act -0.3, DAX1 conf 7.2* and SF1 AF2mut Luc 4.8*.
For CN(C)c1ccc(C=Nc2ccccc2C(N)=O)cc1 the results were DAX1 inh-1 5.8*, DAX1 inh-2 -2.8, hcDAF12 agonist 10.3*, hgDAF12 agonist 9.6, SMARCA2 act 4.8, ssDAF-12 act 1.9*, DAX1 conf 19.4* and SF1 AF2mut Luc 9.1*.
For O=S1(=O)c2ccc(Br)cc2OC[C@@H](Cc2ccccc2)N1Cc1cn(Cc2ccc(C(F)(F)F)cc2)nn1 the results were DAX1 inh-1 0.6, hcDAF12 agonist 2.3, hgDAF12 agonist -0.3, SMARCA2 act 0.8 and ssDAF-12 act 0.1.
`O=C(NCc1ccccn1)c1cccc(S(=O)(=O)N2CCCCC2)c1` gave DAX1 inh-1 4.7*, DAX1 inh-2 -0.3, hcDAF12 agonist 1.1, hgDAF12 agonist 4.0, SMARCA2 act -1.0, ssDAF-12 act -1.1, DAX1 conf 1.6 and SF1 AF2mut Luc 1.6.
COc1cc(C(=O)N=c2sc3ccccc3n2C)cc(OC)c1OC was read as DAX1 inh-1 0.2, DAX1 inh-2 -2.3, hcDAF12 agonist -1.6, hgDAF12 agonist -1.8, SMARCA2 act -1.6 and ssDAF-12 act -1.5.
`c1ccc(-c2cc(-c3nnc4sc(Cc5cccs5)nn34)[nH]n2)cc1` gave DAX1 inh-1 -0.4, hcDAF12 agonist -2.4, hgDAF12 agonist -1.5, SMARCA2 act -3.9 and ssDAF-12 act -1.3.
Screening Fc1ccc(-c2cc(-c3nnc4sc(-c5ccco5)nn34)[nH]n2)cc1 returned DAX1 inh-1 -1.9, hcDAF12 agonist -2.1, hgDAF12 agonist -3.9, SMARCA2 act -1.4 and ssDAF-12 act -1.6.
For Cc1cc(Cl)c2oc(C(=O)N(C)C3CCOC3)c(C)c2c1 (stereo not drawn) the results were DAX1 inh-1 6.6*, DAX1 inh-2 2.4, hcDAF12 agonist -0.2, hgDAF12 agonist 3.5, SMARCA2 act 2.0, ssDAF-12 act -0.2, DAX1 conf 7.5* and SF1 AF2mut Luc 2.2.
`COc1c(OC(C)=O)ccc(/C=C/c2ccc3ccccc3n2)c1[N+](=O)[O-]` gave DAX1 inh-1 5.1*, DAX1 inh-2 2.5, hcDAF12 agonist 3.6, hgDAF12 agonist 8.9, SMARCA2 act -0.7, ssDAF-12 act 0.2, DAX1 conf 11.8* and SF1 AF2mut Luc 6.2*.
For COC(=O)[C@]12C[C@H](CC(=O)NCCCN3CCCC3=O)C(=O)N(Cc3ccc(Cl)cc3Cl)C1=C[C@H](COCc1ccccc1)O[C@@H]2C the results were DAX1 inh-1 -1.3, hcDAF12 agonist -3.0, hgDAF12 agonist -0.1, SMARCA2 act -3.8 and ssDAF-12 act -1.1.
O=C(CSc1nc2[nH]c(=O)cc(O)c2s1)Nc1cccc(Br)c1 was read as DAX1 inh-1 5.7*, DAX1 inh-2 0.8, hcDAF12 agonist -0.2, hgDAF12 agonist -0.5, SMARCA2 act 1.1, ssDAF-12 act -1.2, DAX1 conf 2.2 and SF1 AF2mut Luc 2.1.
Cc1ccc2nc(-c3ccc(Cl)cc3)c(CC3CCCCC3)n2c1 was read as DAX1 inh-1 6.2*, hcDAF12 agonist 7.4*, hgDAF12 agonist 22.7*, SMARCA2 act 4.2, ssDAF-12 act 0.7, DAX1 conf 5.3* and SF1 AF2mut Luc 4.9*.
Screening O=C(O)C1Cc2ccccc2CN1C(=O)c1ccccc1 (stereo not drawn) returned DAX1 inh-1 0.1, DAX1 inh-2 0.8, hcDAF12 agonist -0.4, hgDAF12 agonist -1.5, SMARCA2 act 0.5 and ssDAF-12 act -0.8.
`CCCCc1nnc(NC(=O)C2=COCCO2)s1` gave DAX1 inh-1 7.3*, DAX1 inh-2 1.2, hcDAF12 agonist 4.8, hgDAF12 agonist 7.8, SMARCA2 act 5.0, ssDAF-12 act 1.0*, DAX1 conf 7.3* and SF1 AF2mut Luc 5.6*.
For Cc1ccc(-c2nc3ccc(C)cn3c2Cc2ccccc2C(F)(F)F)cc1 the results were DAX1 inh-1 5.7*, hcDAF12 agonist 2.7, hgDAF12 agonist 12.4*, SMARCA2 act 2.9, ssDAF-12 act -0.5, DAX1 conf 5.0* and SF1 AF2mut Luc 4.1*.
